Source: PubChem BioAssay (National Center for Advancing Translational Sciences (NCATS))
TRHR agonist: TRH receptor (human) agonism; P34981; TRHR cells, calcium flux fluo-8, FDSS agonist mode; activation, % at 2 µM; 360,000 tested, 0.18% active; AID 493084
Target sequence (P34981 whole entry, looked up): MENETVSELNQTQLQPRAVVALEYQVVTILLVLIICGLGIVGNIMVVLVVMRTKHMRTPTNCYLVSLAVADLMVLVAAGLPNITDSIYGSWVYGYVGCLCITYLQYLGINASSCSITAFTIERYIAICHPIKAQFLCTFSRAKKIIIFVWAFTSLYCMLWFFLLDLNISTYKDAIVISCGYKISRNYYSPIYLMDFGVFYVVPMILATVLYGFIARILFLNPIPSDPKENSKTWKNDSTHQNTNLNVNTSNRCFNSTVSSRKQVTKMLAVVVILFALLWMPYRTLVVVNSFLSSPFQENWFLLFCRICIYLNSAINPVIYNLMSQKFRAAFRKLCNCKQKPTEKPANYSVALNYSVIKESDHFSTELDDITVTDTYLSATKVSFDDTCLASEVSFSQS
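Agonist-mode FDSS calcium read (Ex 480/Em 530, 1 s cycles) in 1536-well TRHR cells with fluo-8 dye, after 10-cycle baseline and 23 nL compound addition; TRH at EC20 (10 nM final) added afterwards for the enhancer phase.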
D1 antagonist: blocks dopamine activation of the human D1 receptor. HEK293 TREx D1 cells, calcium flux, dopamine EC80; hits give low values. P21728. activity change, negative = inhibition, % at 10 µM. 360,000 tested, 3.2% active; in the data active means activity change below about -30%
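Kinetic fluorescence of a calcium dye serves as the read-out. D1-expressing Hek293 Trex cells, induced overnight at 30 C, are exposed to compound for 180 s before an EC80 dopamine addition, then read 180 s further.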
TRHR PAM: allosteric enhancers of human TRH receptor; TRHR cells, fluo-8 calcium fluorescence, EC20 TRH enhancement; P34981; enhancement, % at 2 µM; AID 493056; 360,000 tested, 0.66% active; in the data active means enhancement above about 30%
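TRHR-expressing cells loaded with fluo-8 calcium dye were read kinetically (ex 480/em 530) during compound addition, then stimulated with an EC20 of TRH (10 nM final). Enhancement of the Gq-mediated intracellular calcium response was scored.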
D1 PAM: human D1 dopamine receptor positive modulation. P21728. HEK293 TREx D1 cells, calcium flux, dopamine EC20 potentiation. potentiation, % at 10 µM. 360,000 tested, 0.036% active; in the data active means potentiation above about 30%
D1 agonist: agonists of human D1 dopamine receptor; 360,000 tested, 1% active; P21728; activation, % at 2 µM; HEK293 T-REx D1 cells, calcium flux, agonist mode
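Inducible HEK293 T-REx D1 cells, force-coupled to calcium signalling, were plated at 4000 cells/well with tetracycline and held overnight at 30 C. After no-wash calcium dye loading, compound-evoked calcium rise over 180 s flagged agonists.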
Each line names hits and unclear results; the compound was inactive in the other large screens. Only some compounds are listed: those with a hit (about 4.6% of all), similar ones and a draw of the others. Unless noted, no stated cut-off is given here; in the data, active means activation above about 30%; inactive means the rest.

CCN(CC)CCCNC(=O)c1cn(CC)c2ccc(S(=O)(=O)N(C)C3CCCCC3)cc2c1=O	none
Cc1cc(SCC(=O)Nc2ccc(O)cc2)n2nc(C)c(-c3ccccc3)c2n1	D1 antagonist -49.9
CCN(C(=O)c1cc2c(=O)oc3ccccc3c2s1)c1ccc(C)c(C)c1	none
Cc1ccc(CS(=O)(=O)c2ccccc2-c2nnc(-c3ccc(Cl)cc3)o2)cc1	D1 antagonist -39
Cc1cccc(NC(=O)c2ccc3c(=O)n4c(nc3c2)CCCCC4)n1	D1 antagonist -36.8
CCN1CCN(CCCNC(=O)c2ccc(/C=C3/Oc4ccccc4N(Cc4cccc(C)c4)C3=O)cc2)CC1	D1 antagonist -37.5, D1 agonist 39.4
CC(C)CN(C(=O)COC(=O)c1ccc([N+](=O)[O-])o1)C1CCS(=O)(=O)C1 (stereo unspecified)	D1 antagonist -32
COc1ccc(NC(=O)CSc2nc3ccccc3nc2N2CCOCC2)cc1	none
Cc1c(NC(=O)CSc2nnnn2-c2ccc(O)cc2)c(=O)n(-c2ccccc2)n1C	D1 antagonist -47
CS(=O)(=O)N1CCc2cc(C(=O)NCc3ccccc3)ccc21	none
COCCCNC(=S)N1CCN(c2nc(-c3ccccc3)cs2)CC1	D1 antagonist -33
COc1ccc(Cl)cc1S(=O)(=O)Nc1ccc2[nH]c(=O)[nH]c2c1	none
O=C(Nc1cccc(S(=O)(=O)C(F)F)c1)c1ccc(Cl)c(S(=O)(=O)N2CCOCC2)c1	D1 antagonist -34
O=C(CN1CCSCC1)N/N=C/c1cccc(Cl)c1	none
O=C(CC1C(=O)NCCN1C(=O)Nc1ccc(Cl)cc1)Nc1ccc(F)cc1 (stereo unspecified)	D1 antagonist -51.0
CCOc1ccccc1Nc1nnc(-c2cc3cc(Cl)ccc3oc2=O)s1	none
COc1cc(/C=C/c2nc(C#N)c(N3CCN(C)CC3)o2)cc(OC)c1OC	none
CCc1ccc(C(=O)c2cn(CC(=O)NCc3ccc(C)cc3)c3nc(C)ccc3c2=O)cc1	none
COc1ccccc1N1CCN(Cc2ccc(-c3ccccc3[N+](=O)[O-])o2)CC1	D1 antagonist -74
CCOC(=O)c1c(C)[nH]c(C)c1S(=O)(=O)NCC(=O)Nc1cc(C)ccc1OC	none
O=C(NC1CCCCC1)C(c1ccccc1)N(Cc1ccco1)C(=O)Cn1cnc2ccccc21 (stereo unspecified)	D1 antagonist -44
CC(C)N=C(NC#N)SCc1ccccc1F	D1 antagonist -49
Cc1cc(C)cc(NC(=O)C(Cc2ccccc2)NS(=O)(=O)c2ccc3c(c2)CCC(=O)N3)c1 (stereo unspecified)	none
CCN(CCO)Cc1csc2ccc(Cl)cc12	none
O=C(CC12CC3CC(CC(C3)C1)C2)Nc1nncs1	none
O=C(NCc1ccccc1)c1nc(S(=O)(=O)Cc2ccc(F)cc2)ncc1Cl	D1 antagonist -45.6
CC1CCN(S(=O)(=O)c2ccc3c(c2)c(=O)c(C(=O)N2CCN(c4cccc(Cl)c4)CC2)cn3C)CC1	none
COc1ccc(NC(=O)CC2C(=O)N(c3ccc(C)cc3)C(=O)N2Cc2ccc3c(c2)OCO3)cc1 (stereo unspecified)	none
Clc1cccc2c1CCN(Cc1nc(-c3cnccn3)no1)C2	D1 antagonist -90
CCN1CCN(Cc2c(O)ccc3c2O/C(=C\c2ccccc2)C3=O)CC1	D1 agonist 51
O=C(NCCc1ccc(Cl)cc1)c1cc(-c2ccccc2)n[nH]1	D1 antagonist -31
COc1ccc(Nc2nc(-c3sc(N)nc3C)cs2)cc1	none
O=C(/C=C/c1cccc([N+](=O)[O-])c1)c1cccs1	none
CCOC(=O)C1=C(C)NC(SCC(=O)Nc2cc(C)on2)=C(C#N)C1c1cccs1 (stereo unspecified)	D1 antagonist -48.2
CCCCNC(=O)/C(C#N)=C/c1ccc(F)cc1F	D1 antagonist -52
Cc1csc(SCc2nnc(-c3ccccc3Br)o2)n1	none
CCOC(=O)N1CCN(C(=O)COC(=O)Cc2ccc(OC)cc2)CC1	TRHR PAM 34
O=[N+]([O-])c1cccc(-c2ccc(C(=S)N3CCOCC3)o2)c1	D1 antagonist -35
CC(=O)c1ccc(NC(=O)c2cccc(N3C(=O)c4ccccc4C3=O)c2)cc1	D1 antagonist -31
COc1ccc(CCN(C)Cc2ccc(OC)c(OCc3ccccc3)c2)cc1OC	none
CC(=O)Cn1cnc2sc(-c3ccccc3)cc2c1=O	D1 antagonist -36
CCCN1CCc2c(sc(NC(=O)c3ccc(S(=O)(=O)N4CCN(C(=O)OCC)CC4)cc3)c2C(N)=O)C1	none
CCOC(=O)Cn1c(=O)n(C2CCCCC2)c2nc(-c3cccc(F)c3)nc(C(N)=O)c21	none
O=C(CN1C(=O)COc2ccc(S(=O)(=O)N3CCCCCC3)cc21)Nc1cccc(Cl)c1	none
Cc1ccc(S(=O)(=O)N2CCCCC2)cc1NC(=O)CSc1nccn1C	none
COc1ccc(NC(=S)NCc2cccnc2)cc1	D1 antagonist -31
Cc1[nH]c2ccccc2c1/C=N/NC(=O)c1cccc(F)c1	D1 antagonist -66
CCN(Cc1nc(-c2ccc(OC)c(OC)c2)no1)S(=O)(=O)c1ccc(OC)cc1	D1 antagonist -34
CCN(CC)CCCN=Cc1c(O)n(-c2ccccc2C)c(=O)c2ccccc12	none
COc1ccccc1CNCC(=O)Nc1cc(S(=O)(=O)N2CCOCC2)ccc1Cl	none
O=C(Nc1ccc2c(c1)C(=O)NC2=O)c1cc(Cl)ccc1Cl	D1 antagonist -31
CCc1ccc2oc(-c3ccc(C)c(NC(=O)c4ccc(C#N)cc4F)c3)nc2c1	none
NS(=O)(=O)c1ccc(NS(=O)(=O)c2ccc3c(c2)OCCO3)cc1	none
CCc1cccc(NC(=O)CCS(=O)(=O)c2cc(Br)cc3c2N(C(C)=O)CC3)c1	none
CC(C)CNc1nc(S(=O)(=O)c2ccccc2)c(Cl)s1	D1 antagonist -36.9
COc1cccc(N(CC(=O)N2CCC(C)CC2)S(=O)(=O)c2ccc(C)cc2)c1	none
Cc1csc2nc(COC(=O)c3ccc(F)cc3)cc(=O)n12	D1 antagonist -38
Cc1ccc(S(=O)(=O)N2c3ccccc3OCC2C(C)(C)C)cc1 (stereo unspecified)	none
CCN1CCN(C(=O)c2cc(S(=O)(=O)Nc3ccc(S(C)(=O)=O)cc3)ccc2Cl)CC1	D1 antagonist -47
O=C(Nc1ccccc1O)c1ccc(NC(=O)C2CC2)cc1	D1 antagonist -33
COc1ccc(-n2nc([N+](=O)[O-])c(=NCCc3cccc(C)c3)n2O)cc1	D1 antagonist -35
CCc1nn2c(=O)cc(COC(=O)c3ccccc3NC(=O)c3cccs3)nc2s1	none
